Compound activity deposited in PubChem BioAssay by National Center for Advancing Translational Sciences (NCATS).
TrxR1 substrate – substrates of rat thioredoxin reductase 1. Potency, µM (series often up to 114 µM). hit rate 0.01% among 390,000. purified TrxR1 substrate turnover, NADPH consumption readout. O89049. AID 588456; further: nearly all actives have a fitted effect of over 50% in size
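Rat TrxR1, dispensed at 90 nM, was prereduced with 400 uM NADPH (final) for 5 min at ~22 deg C, then incubated with compound 15 min before 400 uM selenite. A first-read NADPH fluorescence drop versus no-compound background flagged substrates.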
Giardia kill – kills Giardia lamblia; AID 540267; hit rate 0.15% among 340,000; activity change, % at 7.66 µM, hits read low; Giardia lamblia trophozoite viability; in the data active means activity change below about -80%; inconclusive means between about -30% and that limit;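 further: parasites exposed to compound for two days anaerobically before the ATP read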
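ATP-content bioluminescence gauges trophozoite survival. Cells (100/well) receive compound and incubate anaerobically for 48 hrs at 37 deg C; detection reagent follows for 15-30 min at room temperature.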
IDH1 R132H inh – blocks human mutant IDH1 R132H enzyme. O75874. Potency, µM (highest dose often 76.6 µM), actives largely listed as inhibitors. IDH1-R132H enzyme, NADPH consumption, diaphorase/resazurin fluorescence. hit rate 0.093% among 390,000; further: nearly all actives have a fitted effect of over 65% in size
Target sequence (O75874 whole entry R132H, stated change not applied): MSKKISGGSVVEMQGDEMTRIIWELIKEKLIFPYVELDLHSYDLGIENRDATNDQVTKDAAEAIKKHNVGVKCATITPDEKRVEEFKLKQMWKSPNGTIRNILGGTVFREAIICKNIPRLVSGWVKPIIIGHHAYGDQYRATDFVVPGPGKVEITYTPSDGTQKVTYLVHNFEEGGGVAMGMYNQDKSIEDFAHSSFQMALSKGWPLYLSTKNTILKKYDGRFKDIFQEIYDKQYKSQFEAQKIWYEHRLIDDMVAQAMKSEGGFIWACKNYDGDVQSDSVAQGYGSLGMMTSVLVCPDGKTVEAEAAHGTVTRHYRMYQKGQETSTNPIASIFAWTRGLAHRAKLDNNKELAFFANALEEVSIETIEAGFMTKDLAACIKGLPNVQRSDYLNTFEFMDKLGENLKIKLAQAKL
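IDH1-R132H (0.5 ug/mL dispensed) in pH 7.5 Tris buffer was preincubated 30 min with compound, then given a substrate mix of 0.016 mM NADPH and 2 mM alpha-KG for 80 min at room temperature; remaining NADPH was read by diaphorase/resazurin fluorescence.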
IL2 activator – activates IL-2 in a cell-based reporter assay; IL-2 activation reporter assay, cell-based qHTS; stimulated with anti-CD3/CD4/CD28 beads; in transgenic mouse T cells; activation, % (series mostly up to about 46 µM); hit rate 0.065% among 360,000; in the data active means activation above about 50%; inconclusive means mostly about 30% to 49%
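EGFP and DsRed fluorescence is measured by plate cytometry in unstimulated transgenic mouse T cells exposed to compound for 60 minutes, then stimulated 18 hours at 37 degrees C with anti-CD3/anti-CD4 beads plus anti-CD28.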
BRCA1 expr act – activators of BRCA1 expression; hit rate 1.1% among 380,000; Potency, µM (series often up to 46.1 µM), usual class: activators; MCF7-BRCA1-FFLuc reporter, luminescence, 48 h; response scale: scaled: vehicle 0%, 10 µM genistein 100%; AID 624202; further: nearly all actives have a fitted effect of over 80% in size
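MCF7 cells carrying a BRCA1-firefly luciferase reporter (2000 cells/well, phenol-red free MEM) were attached for 2 h at 37 °C, then given compounds for 48 h. Luminescence was read 15 min after luciferase reagent; activity normalized to genistein (10 microM) and DMSO.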
rTrxR1 inhibitor – inhibitors of rat thioredoxin reductase 1. O89049. recombinant rTrxR1, NADPH fluorescence consumption, selenite substrate. Potency, µM (doses to about 114 µM), actives largely listed as inhibitors. hit rate 1% among 390,000. AID 588453; further: nearly all actives have a fitted effect of over 65% in size
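Rat TrxR1 (90 nM in the dispensed reagent) was pre-reduced with 400 uM NADPH for 5 min at room temperature, then incubated with compound for 15 min. After 400 uM selenite was added, NADPH fluorescence (Ex 340/Em 450 nm) was followed for 8 min.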
Hits are given with their value; – = inactive; ? = inconclusive; · = no result shown; ! = not active in a repeat; [ ] = another dose, or the depositor's remark. The list is not random: actives were taken first. Their share in the collection is about 2.2%. Unless noted, the call rests on the fitted dose curve; in most records, active means well fitted curve in the direction sought with a large enough effect; inconclusive means small, poorly fitted or top-dose-only effect, or another doubt; inactive means no such curve, though single readings can be large; an effect the other way counts as inactive or inconclusive.

SMILES	TrxR1 substrate	Giardia kill	IDH1 R132H inh	IL2 activator	BRCA1 expr act	rTrxR1 inhibitor
N#Cc1c(N)nc2c(c1N)CC(COc1ccccc1)O2 (stereo not given)	–	–	–	–	11.2µM	–
O=C(OCC(=O)c1cccs1)c1ccccc1	–	–	–	–	–	–
C[n+]1ccc(/C=C/c2ccc(C=S)cc2)c2ccccc21	–	·	·	·	–	–
COc1cc2c(cc1OC)CN(C(=O)c1ccc([N+](=O)[O-])o1)CC2	–[11.4 µM]	?	–	–	–	–
CCOC(=O)c1sc2nc3n(c(=O)c2c1C)CCC(C)CC3 (stereo not given)	–	–	–	–	–	–
COc1ccc(OC)c(CNS(=O)(=O)c2ccc3c(c2)CCCN3C(C)=O)c1	–	·	–	·	·	–
COc1ccc(C2(CNC(=O)/C=C\c3ccco3)CCCC2)cc1OC	–	–	–	–	–	10µM
COC(=O)c1ccccc1S(=O)(=O)Oc1ccc(-c2ccc(C(=O)O)cc2)cc1	–	–	–	–	–	–
Cc1cc[n+](CCC2CCCCC2)c2ccccc12	–	·	·	·	·	–
O=C(O)c1ccc(N/N=C2/CCCc3ccccc32)cc1	–	–	–	–	7.1µM	–
COc1ccc2nc(N(Cc3cccnc3)C(=O)c3ccc(Cl)cc3)sc2c1	–	·	–	·	·	–
COc1cc(/C=C(\C#N)C(=O)Nc2cccc(C(=O)O)c2)ccc1OCc1ccc(F)cc1	–	–	–	–	11µM	–
COCCCCOc1cc2nc(N3CCCN(C)CC3)nc(NC3CCN(C)CC3)c2cc1OC	–	·	·	·	–	–
C/C(=N\NC(=O)c1cccc(O)c1)c1cccc(NC(=O)c2ccc(F)cc2)c1	–	–	–	–	4µM	–
CCCc1noc(-c2cccc([N+](=O)[O-])c2)n1	–	–	–	–	–	–
CC1CCCCN1c1nnc(NC(=O)Nc2ccccc2F)s1 (stereo not given)	–	·	–	·	·	–
COc1ccc(S(=O)(=O)Nc2ccc(O)c(Sc3ncn[nH]3)c2)cc1	–	–	–	–	–	–
COc1ccc(CNC(=O)c2cc3c(=O)n4ccccc4nc3n(Cc3cccnc3)c2=N)cc1	–	–	–	95	–	–
Cc1ccc(NC(=O)c2ccccn2)c(Br)c1	–	–	–	–	3.5µM	–
COc1cc(C(C[N+](=O)[O-])c2c(-c3ccccc3)cc3ccccn23)cc(OC)c1OC (stereo not given)	–	–	–	–	–	1.8µM
COC(=O)c1sc(NC(=O)COc2cccnc2[N+](=O)[O-])c(C(=O)OC)c1C	–	-82	–	–	–	–
COc1ccc(-c2cn(CCC(=O)O)c(-c3ccncc3)n2)cc1	–	–	–	–	–	–
CC(C)NC(=O)c1cccc2c(-c3ccc(F)c(F)c3)coc12	·	·	·	–	1µM	·
Cc1ccc2cc(CN(Cc3ccco3)S(=O)(=O)c3c(C)ccc4nsnc34)c(=O)[nH]c2c1	–	–	–	–	–	13µM
N#CC(C#N)=Cc1ccc(NC(=O)c2ccc(Br)cc2)cc1	–	–	–	–	?	13µM
SMILES	TrxR1 substrate	Giardia kill	IDH1 R132H inh	IL2 activator	BRCA1 expr act	rTrxR1 inhibitor
CSc1ccc(CCNc2ncnc3onc(C)c23)cc1	–	·	–	·	·	–
CCn1cc(C(=O)NCc2ccco2)c(=O)c2cc(S(=O)(=O)N3CCCCCC3)ccc21	–	–	–	–	–	–
O=C1/C(=C\c2ccccc2)CN(C(=O)CCN2CCCCC2)C/C1=C/c1ccccc1	–	–	–	–	–	5.01µM
Cn1c(=O)oc2cc(S(=O)(=O)N3CCCC(C(=O)Nc4ccc(Br)cc4F)C3)ccc21 (stereo not given)	–	·	–	·	–	–
COc1ccc(COC[C@H](C)[C@H](O)[C@@H](C)[C@H]2OC(=O)[C@@H]2C)cc1	–	–	–	–	–	7.94µM!
NC(=S)N=Nc1ccc(NN=C(N)N)cc1	–	–	–	–	–	20µM
Cc1cccc(OCC(=O)Nc2ccc(OCc3cc(=O)n4cc(C)ccc4n3)cc2)c1	–	·	–	·	·	–
O=C1C=CC(=O)N1c1ccc(O)cc1	–	–	–	–	–	1.3µM
Cc1cccc(NC(=O)c2nc(S(C)(=O)=O)ncc2Cl)c1	–	·	–	·	·	7.1µM
CCc1ccc(S(=O)(=O)/N=C2/C=C(Sc3ncn[nH]3)C(=O)c3ccccc32)cc1	7.9µM	–	–	–	–	?
Cc1ccc(NCCC(=O)c2cccs2)cc1	–	–	–	–	–	?
O=[N+]([O-])c1ccc(O)c(C2=NNC(c3ccccc3F)C2)c1 (stereo not given)	–	–	–	–	–	35.5µM
COc1ccc(NC(=O)CSc2nc3nc(C)c(Cc4ccccc4Cl)c(C)n3n2)cc1OC	–	·	–	·	·	–
CCOC(=O)Cn1c(CN2CCN(c3ccc(OC)cc3)CC2)nc2c1c(=O)[nH]c(=O)n2C	–	·	–	·	·	–
CCc1ccccc1NS(=O)(=O)c1ccc(NC(=O)N2CCCC2)cc1	–	·	–	·	·	–
CC(C)(C)C(=O)Nc1nnc(SCc2cccc(F)c2)s1	–	–	–	–	14µM	–
O=C(NC1CCCC1)C(c1ccc(F)cc1)N(Cc1ccccc1Cl)C(=O)CCl (stereo not given)	–	–	–	–	–	31.6µM
Clc1ccc(-n2nnc(-c3cccnc3Cl)n2)cc1Cl	–	–	–	–	4µM	–
O=C1C[C@H]2C=CCc3cccc(c32)CN1Cc1cccc(F)c1	–	·	·	·	·	–
O=C(O)CSCC(=O)Nc1ccc(Cl)cc1C(F)(F)F	–	–	–	–	–	–
COc1ccc(-c2noc(CSc3nnc(C)n3-c3ccc(C)c(C)c3)n2)c(OC)c1	–	·	–	·	·	–
CC(=O)c1ccccc1NC(=O)c1ccc(N2CCCC2=O)cc1	–	–	–	–	7.94µM	–
CC(=O)Nc1ccc(OCC(O)Cn2c(C(C)C)nc3ccccc32)cc1 (stereo not given)	–	–	–	72	–	–
CC1CCC(NC(=S)NCCN(C)C)CC1 (stereo not given)	–	–	–	–	–	–
COc1ccc(CCNC(=O)C(=O)NCC(c2cccs2)S(=O)(=O)c2cccs2)cc1 (stereo not given)	–	·	–	·	·	–
CSCc1ccc(C(=O)Nc2cccc(C)c2C)cc1	–	–	–	–	11µM	–
CN(C)c1ccc(C=O)c(O)c1	–	·	·	·	·	–
Cn1cc(/C=C2/SC(=O)N(c3ccccc3)C2=O)c2ccccc21	–	–	–	–	–	–
COc1ccc(OC)c(NC(=O)CCc2c(C)nn(-c3ccc(N4CCCC4)nn3)c2C)c1	–	·	–	·	·	–
Cc1cc(C)n(CC(C)NC(=O)c2cc(COc3ccc(F)c(F)c3)on2)n1 (stereo not given)	–	–	–	–	–	–
